Bioassay records deposited in PubChem BioAssay by National Center for Advancing Translational Sciences (NCATS).
PKM2 inhibitor: qHTS Assay for Inhibitors of Human Muscle isoform 2 Pyruvate Kinase; purified PKM2, ATP generation, Kinase-Glo luminescence; Potency, µM (titrated, usually from 57.5 µM), inactives show at the top dose activity change, negative = inhibition, hits mostly inhibitors; 260,000 tested, 0.058% active; active = well fitted inhibition curve with a large enough effect; also: nearly all actives have a fitted effect of over 60% in size
Target sequence (P14618 whole entry, looked up, canonical isoform): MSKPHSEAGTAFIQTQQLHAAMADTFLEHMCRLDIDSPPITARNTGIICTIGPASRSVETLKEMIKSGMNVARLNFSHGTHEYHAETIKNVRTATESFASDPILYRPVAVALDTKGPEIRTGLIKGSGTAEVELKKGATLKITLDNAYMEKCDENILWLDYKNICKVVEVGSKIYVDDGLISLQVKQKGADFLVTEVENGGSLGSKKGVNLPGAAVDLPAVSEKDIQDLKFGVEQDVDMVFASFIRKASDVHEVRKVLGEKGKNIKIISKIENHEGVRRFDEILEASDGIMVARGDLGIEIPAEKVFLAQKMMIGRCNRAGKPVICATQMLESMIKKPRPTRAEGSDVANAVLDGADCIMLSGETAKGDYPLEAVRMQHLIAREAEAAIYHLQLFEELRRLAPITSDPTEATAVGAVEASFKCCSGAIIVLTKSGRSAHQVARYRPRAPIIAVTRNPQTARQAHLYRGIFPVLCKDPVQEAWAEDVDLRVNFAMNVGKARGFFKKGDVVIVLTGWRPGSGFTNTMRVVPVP
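Coupled luciferase luminescence (Kinase-Glo) detects ATP generated from 0.1 mM ADP and 0.5 mM PEP in imidazole buffer pH 7.2 with KCl, MgCl2; 1 h at room temperature. Enzyme at intermediate activity; normalized to uninhibited and no-enzyme controls.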
An asterisk follows results filed as active. This excerpt belongs to a sample that is enriched for hits. Potency is read from the fitted curve at half-maximal effect.

SMILES	PKM2 inhibitor
O=C(Nc1ccc(NC(=S)NC(=O)c2cccs2)cc1)c1ccco1	108%
CCCS(=O)(=O)N1CCN(S(=O)(=O)c2ccccc2)CC1	36%
CNc1c([N+](=O)[O-])cnn1-c1ccc(Cl)cc1	108%
COc1cccc(CNc2ccc([N+](=O)[O-])cc2Cl)c1O	44%
Cc1ccc(NS(=O)(=O)c2ccc3c(c2)CC(=O)N3)cc1C	65%
COc1cccc(CN(C)Cc2nc(Cc3ccccc3Cl)no2)c1	92%
CCN(CC)S(=O)(=O)c1ccc(S(=O)(=O)N(CC(=O)Nc2ccccc2)Cc2ccco2)cc1	5%
Cc1cccc(CN2CCN(c3nc4nonc4nc3NC3CC3)CC2=O)c1	139%
CCOC(=O)c1c(-c2ccc(C)o2)csc1NC(=O)COC(=O)c1ccc(NC(N)=O)cc1	33%
COc1ccc(C2c3c(ncn(CCN4CCOCC4)c3=N)Oc3ccc4ccccc4c32)cc1OC (stereo not given)	61%
COc1ccc(C(=O)NCc2oc(-c3ccccc3)cc2C(=O)O)cc1	39%
O=C(NCc1cccs1)C1CCN(S(=O)(=O)c2ccccc2F)CC1	116%
CCCCNS(=O)(=O)c1ccc2nc(SCC(=O)c3ccccc3OC)[nH]c2c1	32%
O=C(Nc1ccccn1)c1onc2c1CCCC2	14µM*
COC(=O)c1ccc(C(NC(=O)OCc2ccccc2)/C(I)=C/[C@@H](C)C(=O)NCc2ccc(C)o2)cc1 (stereo not given in full)	60%
CCOC(=O)C1(Cc2ccc(OC)cc2)CCN(C(=O)c2cncs2)CC1	-3%
COc1ccc(-c2ccc(Nc3ccc(C(=O)N4CCOCC4)cc3)nn2)cc1OC	5%
CCCCC1=CC2=C(c3ccco3)C(=O)C(C)(OC(=O)c3ccc(OC)cc3)C(=O)C2=CN1c1ccccc1 (stereo not given)	30%
COc1ccccc1-c1nc(-c2ccccn2)no1	7.9µM*
Cc1ccc(CNC(=O)Cn2ccc3cc(S(=O)(=O)N4CCCC4)ccc32)o1	75%
CSc1nc2ccc(NS(=O)(=O)c3ccc4c(c3)OCCO4)cc2s1	61%
Cc1ccc(-c2ccc(SCC(=O)Nc3cc(C)on3)nn2)cc1	-2%
C/C(=N/NC(=O)c1cccs1)c1c(C)[nH]n(-c2nc3ccccc3s2)c1=O	14µM*
CCOc1ccc(C(=O)CN2CCN(S(=O)(=O)c3ccc(OC)cc3)CC2)cc1	30%
Cc1ccc2nc(-c3ccccn3)[nH]c2c1	16µM*
SMILES	PKM2 inhibitor
Cc1ccc(-c2nc3cnccn3c2Nc2ccc3c(c2)OCO3)o1	66%
COC(=O)Nc1c(-c2ccccc2)nc2ccccn12	36%
c1c2c(cc3sc(N4CCOCC4)nc13)OCCO2	14µM*
COc1ccc(S(=O)(=O)NCc2cccnc2)cc1C	0%
Cn1c(=O)oc2cc(S(=O)(=O)Nc3ccc4c(c3)OCO4)ccc21	197%
Cc1n[nH]c(=O)nc1NCc1ccco1	33%
Cc1occc1C(=O)O/N=C(\N)c1ccccc1	7.1µM*
Cc1nnc2sc(SCC(=O)Nc3nccs3)nn2c1=O	62%
COc1ccc(C(=O)NNC(=O)c2ccccn2)cc1	3.5µM*
c1ccc(-c2noc(-c3ccncc3)n2)nc1	14µM*
C/C=C\C=C\C(=O)Nc1cccc(C2=NOC3(C2)C[C@@H](C(N)=O)N(C(=O)C(c2ccccc2)c2ccccc2)C3)c1 (stereo not given in full)	54%
COc1cccc(OCCn2cc(C(C)=O)c3ccccc32)c1	37%
COc1ccc(CN2CCN(C(=O)CC(C)C)CC2)cc1	49%
CCNC(=O)COC(=O)c1sccc1C	33%
O=C(O)c1cc(N2CCOCC2)nc2ccccc12	31%
CC1=C(C#N)C(=O)N(C2CCS(=O)(=O)C2)C(=O)/C1=C\c1ccc(C)o1 (stereo not given)	49%
Cc1ccc(-c2nnc(SCC(=O)N/N=C/c3ccccc3C(=O)O)n2-c2ccc(Cl)cc2)cc1	88%
CCOc1cc(/C=N/O)cc(Cl)c1OC	-1%
CCC(C)NC(=O)c1c(F)c(F)c(F)c(F)c1F (stereo not given)	2%
COc1ccc(CCNC(=S)N2CCN(S(=O)(=O)c3ccccc3F)CC2)cc1	49%
Oc1ccc(/C=N/N2CCN(C3c4ccccc4-c4ccccc43)CC2)cc1O	79%
Cc1ccc(-c2nc3ccccn3c2Nc2ccccc2)o1	67%
NC(=O)CC(NC(=O)Cc1ccc(Br)cc1)c1ccc(NCCc2ccccc2F)c([N+](=O)[O-])c1 (stereo not given)	60%
O=C(NCc1ccco1)/C(=C\c1cccs1)NC(=O)c1ccco1	120%
O=[N+]([O-])c1ccc(NCCCNS(=O)(=O)c2ccccc2)c(Cl)c1	86%
SMILES	PKM2 inhibitor
Cc1cc(-c2cc(-c3ccc(Cl)cc3)nc(N)c2C#N)co1	55%
O=c1cc(-c2ccccc2Cl)oc2c(NS(=O)(=O)c3cccs3)ccc(O)c12	30%
COc1cccc(CNc2nc3ccccc3n2C(C)C)c1O	53%
CCn1c(SCC(=O)N/N=C/C(C)=C\c2ccco2)nnc1-c1ccccc1	41%
C/C(=N/NC(=O)CNC(=O)/C=C/c1ccco1)c1ccc(Cl)cc1	70%
COc1cc(/C=N/NC(=O)c2cccs2)ccc1O	1%
Cc1ccc(NC(=O)C2C3C=CC4(CN(Cc5cccnc5)C(=O)C24)O3)cc1F (stereo not given)	42%
COc1ccc(C(=O)O/N=C(/C)c2cccs2)cc1	14µM*
CN(C)c1ccc(N/C=C/C(=O)c2ccco2)cc1	14µM*
CCc1ccc(NC(=O)CSc2nnc(C)c(=O)n2N)cc1	31%
Cc1ccc(CNC(=O)CCc2nnc(Cc3ccc(-c4ccccc4)cc3)o2)o1	49%
Cc1ccc(NS(=O)(=O)c2ccc3[nH]c(=O)sc3c2)cc1	51%
NC(=O)CC(NC(=O)Cc1cccc2ccccc12)c1ccc(NCCc2ccccc2F)c([N+](=O)[O-])c1 (stereo not given)	46%
COc1ccccc1C(=O)Nc1ncc2c(n1)CC(c1ccco1)CC2=O (stereo not given)	46%
COc1cccc(-c2nc(-c3ccccn3)no2)c1	14µM*
COc1cc(/C=C/C(=O)CC(=O)/C=C/c2ccc(O)c(OC)c2)ccc1O	30%
Cc1nc2ccc(S(=O)(=O)NCC(=O)N(C)Cc3ccco3)cc2s1	35%
COc1ccc(C(=O)N2CCC(n3c(C)nc4cc(F)ccc43)CC2)cc1	79%
Cc1cccc(-n2nnnc2SCC(=O)Nc2cccc(S(N)(=O)=O)c2)c1	64%
COc1cc(/C=N/Nc2nn3cnnc3c3ccccc23)ccc1O	25µM*
Cc1ccc(/C=C/C(=O)N2CCN(S(=O)(=O)/C=C/c3ccccc3)CC2)o1	72%
O=C(Nc1cc([N+](=O)[O-])ccc1N1CCCC1)c1ccco1	49%
Cc1cc(C)c(S(=O)(=O)N(C)CC(=O)NCc2ccncc2)c(C)c1	56%
CC1=NN(c2ccc([N+](=O)[O-])cc2)C(=O)/C1=C\N(C)C	16µM*
CCOc1ccc(-c2ccc(SC)nn2)cc1	3.2µM*
SMILES	PKM2 inhibitor
COc1cc(NC(=S)N2CCN(S(=O)(=O)c3ccc(C)cc3)CC2)cc(OC)c1	40%
CCN(CC)c1ccc(/C=N/NC(=O)c2ccoc2C)cc1	28µM*
CCOC(=O)/C(=C/c1cn(C)c2ccccc12)NC(=O)c1ccccc1	102%
COc1ccc(-c2nc3ccccc3[nH]2)cc1	13µM*
CCOc1ncccc1C(=O)NCCN1C(=O)S/C(=C/c2cccs2)C1=O	63%
O=C1NC(=S)S/C1=C1\Sc2ccccc2N1CCCS(=O)(=O)O	11µM*
